Assay results from PubChem BioAssay AID624040 (The Scripps Research Institute Molecular Screening Center, 2012).
Out of some 360,000 compounds screened, about 2,100 (0.58%) were called active. What follows is part of a selection rich in actives, with near analogues and random picks from the rest. A number with no mark means an inactive call.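 The calls were made as follows: active = inhibition above a per-plate cutoff, the mean of that plate's test compounds plus 3 SD (cut at about 27% in these data); inactive = the rest.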

Target: Muscarinic acetylcholine receptor M5 (Homo sapiens) (UniProt P08912)
Assay: human M5 muscarinic receptor antagonists, primary screen, CHO cells, Fluo-8 calcium fluorescence (AID 624040);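 also: 0% = acetylcholine EC80 with DMSO and 100% = DMSO without agonist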
Settings: CHO-hM5 cells, ACh EC80, at 3 µM, hits give high values

Chain of Muscarinic acetylcholine receptor M5 (Homo sapiens) (P08912 whole entry, looked up): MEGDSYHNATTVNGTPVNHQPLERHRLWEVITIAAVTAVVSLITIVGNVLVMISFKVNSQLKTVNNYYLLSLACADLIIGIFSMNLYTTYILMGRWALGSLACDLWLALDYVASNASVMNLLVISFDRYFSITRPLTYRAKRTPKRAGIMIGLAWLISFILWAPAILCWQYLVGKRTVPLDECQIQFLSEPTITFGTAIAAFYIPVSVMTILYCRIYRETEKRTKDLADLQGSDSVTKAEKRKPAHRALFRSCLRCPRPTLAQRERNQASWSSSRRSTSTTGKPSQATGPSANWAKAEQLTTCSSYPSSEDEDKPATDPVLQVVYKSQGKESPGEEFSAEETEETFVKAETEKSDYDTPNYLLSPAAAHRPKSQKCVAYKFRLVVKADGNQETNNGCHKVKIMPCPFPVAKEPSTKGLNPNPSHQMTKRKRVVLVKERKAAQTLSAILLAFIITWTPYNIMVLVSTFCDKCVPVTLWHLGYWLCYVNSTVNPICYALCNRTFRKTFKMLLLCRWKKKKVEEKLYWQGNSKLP

| SMILES | inhibition |
| --- | --- |
| O=[N+]([O-])c1c(NCCO)cc(Sc2nc3ccccc3s2)c2nonc12 | 29.2% (active) |
| CN(Cc1cccnc1)C(=O)c1cc(COc2ccc3ncccc3c2)on1 | 42.6% (active) |
| CCC(C)C(NC(=O)C1CCC(=O)N1C(=O)OCc1ccccc1)C(=O)NC(C(=O)N1CCCC1C(N)=O)C(C)CC (centres undefined) | 5.74% |
| CCn1c(N)c(Br)c(=O)[nH]c1=O | -11.1% |
| N#C/C=C\Oc1ccc(Cl)cc1N | 1.41% |
| C[C@H](NS(=O)(=O)c1ccc(Cl)cc1)C(=O)OCC(=O)N1CCOCC1 | 14.1% |
| CCN1CCC2(CC1)N=C(c1ccc(F)cc1)C(=S)N2C(=O)c1ccc(C)cc1 | 69.5% (active) |
| COc1ccc(Cn2cc(CN3CCS(=O)(=O)N(Cc4ccc(-c5cccc(Cl)c5)cc4)C(C)C3=O)nn2)cc1 (centres undefined) | -2.91% |
| COc1cccc(OC)c1C(=O)Nc1c(C(=O)N2CCN(c3ccccn3)CC2)oc2ccccc12 | 9.59% |
| COc1ccc(C(=O)Cn2nnc(-c3ccc(N4CCOCC4)cc3)n2)cc1OC | 16.5% |
| Cc1ccc(NC2=C(Cl)C(=O)OC2OC(=O)c2ccccc2C)cc1 (centres undefined) | 5.07% |
| CC1(C(=O)Nc2ccccc2Br)CCN1C(=O)CC1CC1 (centres undefined) | 4.22% |
| Cc1sc(NC(=O)C2C3CCC(O3)C2C(=O)O)c(C(=O)OC(C)C)c1-c1ccc(Cl)cc1 (centres undefined) | -0.97% |
| COc1ccc(NC(=O)CC2C(=O)NC3CCCCC3N2C(=O)c2ccc(F)cc2)cc1 (centres undefined) | 23.2% |
| COc1ccc(OCCNS(=O)(=O)Cc2ccccc2)cc1 | 4.63% |
| O=C(O)C(c1cccs1)C1(O)CCCCC1 (centres undefined) | 9.55% |
| CC(Sc1nnc(CNC(=O)c2ccccc2F)n1C)C(=O)Nc1nccs1 (centres undefined) | 5.11% |
| CCC(=O)c1ccc(OCC(=O)N(CC)CC2COc3ccccc3O2)cc1 (centres undefined) | -6.74% |
| Fc1cccc2ncnc(OCc3ccccc3)c12 | 4.79% |
| C#CCO[C@@H]1C[C@H](n2cnc3c(=O)[nH]c(NC(=O)C(C)C)nc32)O[C@@H]1CO | 9.77% |
| COc1cccc(CNC(=O)CCC2CCCN(C(=O)c3ccoc3C)C2)c1 (centres undefined) | 12.6% |
| COc1cc(C)nc(N2CCCC(C(=O)NCC(C)C)C2)n1 (centres undefined) | -3.29% |
| CSc1nccc(NC(=O)c2ccc(C(C)(C)C)cc2)n1 | 32.5% (active) |
| COn1c(=O)c(=O)n(OC)c2ccccc21 | 6.69% |
